HIV RNase H inh-1 = inhibitors of HIV-1 reverse transcriptase RNase H. RT-RNase H RNA/DNA duplex cleavage, fluorescence. 65,000 compounds, 1.9% hits. AID 565. inhibition, % at 10 µM; in the data active means inhibition above about 50%
HIV RNase H inh-2 = confirmation of HIV-1 reverse transcriptase RNase H inhibitors; shares compounds with HIV RNase H inh-1; Recombinant RT RNase H, fluorescent RNA/DNA duplex cleavage; inhibition, % at 10 µM; 1,000 compounds, 39% hits; AID 651; in the data active means inhibition above about 48%; inconclusive means no clear call, values can overlap the other calls
Starred values were filed as active, the others as inactive; ? = inconclusive. This excerpt belongs to a sample that is enriched for hits.

SMILES	HIV RNase H inh-1	others
O=C(O)c1cccc(N2CCCC2=O)c1	-13
Cn1c(COc2ccc(Cl)cc2)nnc1SCC(=O)NC1CCCCC1	10
O=S(=O)(c1ccccc1)N1CCN(S(=O)(=O)c2ccccc2)C1	-9
O=C(NCC1CCCO1)c1sc(=S)n2c1[nH]c(=O)c1ccc(C(=O)N3CCCCC3)cc12 (centres undefined)	-1
CC1(C)CC(=O)C2=C(C1)OC(N)=C(C#N)C2C#Cc1ccccc1 (centres undefined)	60*	HIV RNase H inh-2=5
Clc1ccc(-c2nn3c(-c4ccncc4)nnc3s2)c(Cl)c1	0
COc1ccc(C2SCC(=O)Nc3c2c(=O)[nH]n3C2CCCCCC2)cc1OC (centres undefined)	0
O=C(O)c1ccc(Cl)c2c1C1C=CCC1C(c1ccccn1)N2 (centres undefined)	83*	HIV RNase H inh-2=-2
COC(=O)c1ccc(C2CC(=O)NC3=C2C(=O)CCC3)cc1 (centres undefined)	91*	HIV RNase H inh-2=38
COCCNC(=O)CN1CCC(NC(=O)Nc2ccc(C(F)(F)F)cc2)CC1	-1
CCOC(=O)C1=C(N)OC2=C(C(=O)CC(C)(C)C2)C1c1ccco1 (centres undefined)	-5
CCOc1ccc(N(CC(=O)Nc2ccc3c(c2)OCCO3)S(=O)(=O)c2c(C)noc2C)cc1	56*	HIV RNase H inh-2=12
CCOC(=O)N1CCC(NS(=O)(=O)c2cc(Br)cnc2N)CC1	-26
CCOc1ccccc1-c1nc(-c2ccc(NC(=O)c3ccc(Br)o3)cc2)no1	7
CCOC(=O)N1CC=C2C(C#N)=C(N)C(C#N)(C#N)[C@H](c3ccccc3OCC)[C@H]2C1	29
COc1ccc(-c2nc3ccccc3s2)cc1O	-21
Cc1ccc(OCc2nnc(SCC(=O)NC3CCCCC3)n2C)cc1	-1
CCCOC(=O)CSc1nnc(-c2ccccc2Cl)o1	-34
COc1ccc(C(c2sc3nc(C)nn3c2O)N2CCc3ccccc3C2)cc1 (centres undefined)	79*	HIV RNase H inh-2=4
CCOc1ccccc1-c1cc(-c2ccc(OC)cc2)nc2c1c(=O)n(C)c(=O)n2C	35
CCc1ccccc1NC(=O)CN(c1cccc(OC)c1)S(C)(=O)=O	-8
Cc1cc(C)nc(-n2c(Nc3ccccc3)cc(=O)c3c(C)n(-c4ccccc4)c(=O)nc32)n1	-12
CCOC(=O)c1cnn(CCOC(=O)Cc2cccs2)c1NC(=O)Cc1cccs1	-10
COC(=O)c1ccccc1NC(=O)c1ccc2c(c1)C(=O)N(Cc1ccco1)C2=O	61*	HIV RNase H inh-2=94*
COc1ccc(-n2c(SCC(N)=O)nnc2-c2ccccc2F)cc1	-9
SMILES	HIV RNase H inh-1	others
COC(=O)C(NC(=O)c1ccco1)(Nc1ccc(Br)cn1)C(F)(F)F (centres undefined)	-2
O=C(Nc1ccc(Cc2ccncc2)cc1)c1ccco1	-2
Cc1onc(-c2ccccc2)c1C(=O)Nc1cccc(C#N)c1	-40
O=C1c2sc3nc4c(c(=O)n3c2C(=O)N1c1ccccc1)CCC4	12
CC(C)(C)C(=O)C(CO)(Oc1ccc(Cl)cc1)n1cncn1 (centres undefined)	-4
O=C(CCn1c(=O)sc2ccccc21)NCCC1=CCCCC1	-25
Cc1ccc(-c2csc(NC(=O)c3cccc(N4C(=O)CCC4=O)c3)n2)o1	57*	HIV RNase H inh-2=24
COc1cccc(C(=O)OCC(=O)Nc2ccccc2N2CCOCC2)c1	-1
COc1cc(OC)cc(C(=O)OCc2cc3ccccc3[nH]c2=O)c1	7
CCCCNC(=O)CS(=O)Cc1nc(-c2cccc(Cl)c2)oc1C (centres undefined)	-3
O=c1/c(=C\c2cccnc2)sc2nc3ccccc3n12	-30
Cc1ccc(C)n1-c1cccc(N)c1	20
CCOC(=O)c1c(C)[nH]c(C(=O)OCC(=O)N2c3ccccc3CC2C)c1C (centres undefined)	-4
Cc1occc1-c1nnc2sc(-c3ccc(-c4ccc(Cl)cc4)o3)nn12	24
Cc1cccc(-c2nsc(SCC(=O)Nc3nccs3)n2)c1	82*	HIV RNase H inh-2=74*
CCOc1cc(C2CC(=O)N3CN(C4CCCCC4)CSC3=C2C#N)ccc1O (centres undefined)	79*	HIV RNase H inh-2=72*
COc1ccc(C2C(C#N)=C(N)OC3=C2C(=O)CC(C)(C)C3)c(OC)c1OC (centres undefined)	-9
CC(C)Oc1ccc(/C(O)=C2/C(=O)C(=O)N(CCN(C)C)C2c2ccco2)cc1 (centres undefined)	-1
CCC1CCCCN1S(=O)(=O)c1ccc(S(=O)(=O)N2CCN(S(=O)(=O)CC)CC2)cc1 (centres undefined)	51*	HIV RNase H inh-2=57*
CCOc1ccc(N(CC(=O)Nc2ccc(OC)cc2)S(=O)(=O)c2c(C)noc2C)cc1	-6
COc1cccc2c1NC(C(=O)O)C1CC=CC21 (centres undefined)	-3
COc1ccc(-n2c(Cc3cccn3C)nnc2SCC(=O)Nc2ccc3c(c2)OCO3)cc1	-19
COc1ccc(CCn2c(=N)c(C(=O)N3CCN(C)CC3)cc3c(=O)n4ccccc4nc32)cc1	-5
CC(=O)Nc1cccc(NC(=O)CSc2nnc(Cc3cccn3C)n2-c2ccc(C)cc2)c1	-14
Cc1cc(C)n2nc3nc4c(cc3c2n1)CCCC4	-16
SMILES	HIV RNase H inh-1	others
Cc1ccc(C(=O)CC(C(=O)O)n2cccn2)cc1 (centres undefined)	-1
Cc1cc(NC(=O)CN2CCCC2c2nc3ccccc3s2)no1 (centres undefined)	-15
Cc1ccc(C(=O)N2CCN(c3ccc(Cl)cc3)CC2)cc1	2
C=CCN(CC=C)Cc1c[nH]c2ccccc12	-1
COc1ccc(N2CCN(Cc3cc(=O)oc4cc(C)c(Cl)c(C)c34)CC2)cc1	72*	HIV RNase H inh-2=68*
CN(C)c1ccc(CN(C(=O)C2COc3ccccc3O2)C2CCS(=O)(=O)C2)cc1 (centres undefined)	2
CCC1CCCCN1S(=O)(=O)c1ccc2c(c1)CCN2C(=O)C1CCC1 (centres undefined)	-7
CCc1nnc(NC(=O)CSc2nc(-c3ccc(OC)cc3)ns2)s1	30
CCCCN=CC1=C(O)C(C(=O)OC)C(C)(C)CC1=O (centres undefined)	-8
CCc1nnc2sc(-c3ccc(NC(=O)c4ccc5c(c4)OCCO5)cc3)nn12	4
COc1cccc(-n2c(SCC(N)=O)nc3c([nH]c4ccccc43)c2=O)c1	6
COc1ccc(S(=O)(=O)Nc2ccc(O)c3ccccc23)cc1	92*	HIV RNase H inh-2=57*
Cc1sc2nc3c(C(=O)N4CCN(c5ncccn5)CC4)cccn3c(=O)c2c1C	0
Cc1ccc(-n2c(=O)[nH]c3c(C(N)=O)nc(CC(C)C)nc32)cc1	1
C=CCOC(=O)C1=C(C)NC(=O)NC1C1CC=CCC1 (centres undefined)	-17
CCCC(=O)Nc1cccc(NC(=O)CN2CCN(c3ccccc3OC)CC2)c1	-3
Cc1cnc(-c2nnc(N(C)C(=O)c3ccncc3)s2)cn1	-7
CCOc1ccc(-c2nc(CSCC(=O)NCCN3CCOCC3)c(C)o2)cc1	-26
CCn1c(N)c(C(=O)NC2CCCCC2)sc1=S	-25
COc1ccc(C2C(C(C)=O)=C(C)N=c3s/c(=C\c4cc(C)n(C)c4C)c(=O)n32)c(OC)c1 (centres undefined)	32
COCCCn1c(SCC(=O)NCc2ccco2)nc2sc3c(c2c1=O)CCC3	-4
CN(C(=O)c1cccnc1)c1nnc(-c2cnccn2)s1	-5
CCOc1cc(/C=N/n2cnnc2)ccc1O	-4
CN=C(Nc1cc(C)nn1CCC#N)c1ccc(F)cc1	0
COc1cccc(C2C3CN(C)CC=C3C(C#N)=C(N)C2(C#N)C#N)c1OC (centres undefined)	0
COc1ccc(CCNC(=O)c2nnn(-c3ccc4c(c3)OCCO4)c2N)cc1OC	-9
CCOC(=O)N1CCN(C(=O)CC(C(=O)N2CCc3ccccc32)n2ccnc2)CC1 (centres undefined)	-4
Cc1cc(NC(=O)CSc2nnc(-c3ccncc3)n2N)ccc1Br	52*	HIV RNase H inh-2=5
CCc1ccccc1N1CSC2=C(C#N)C(c3ccccc3F)CC(=O)N2C1 (centres undefined)	89*	HIV RNase H inh-2=59*
O=C(CCN1C(=O)COc2ccccc21)NCc1cccs1	-3
